Laboratory results reported in the supplement of paper PMC6555819.

What was measured:
Experiment in all cases: PBM binding z-score (relative to random genomic background probes); higher = stronger binding; sequences stand for … in GC…GCGATTGACAGCGTAGAATGAAGG
[1] = system: FXR:RXRa (NR concentration 270 nM, RXRa partner concentration 90 nM)
Outline: (§1)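 Custom Agilent 4×180K protein-binding microarrays carried double-stranded probes, each with a 34-nt variable region. These regions held direct-repeat seeds, single-nucleotide variants, half-site ablations and random human genomic background sequences. Ligand-free nuclear receptor dimers were incubated on the arrays for 1 h, antibodies against each partner (one per run) detected binding, and scanned fluorescence was regression-normalized. Binding z-scores take the random background probes as reference.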

[2] = system: LXRa:RXRa (NR concentration 270 nM, RXRa partner concentration 90 nM)
Outline: as §1

[3] = system: LXRa homodimer (NR concentration 270 nM)
Outline: as §1

[4] = system: LXRb:RXRa (NR concentration 270 nM, RXRa partner concentration 90 nM)
Outline: as §1

[5] = system: LXRb homodimer (NR concentration 270 nM)
Outline: as §1

[6] = system: PPARa:RXRa (NR concentration 270 nM, RXRa partner concentration 90 nM)
Outline: as §1

[7] = system: PPARg:RXRa (NR concentration 180 nM, RXRa partner concentration 90 nM)
Outline: as §1

[8] = system: PPARg:RXRa 270nM:90nM, anti-RXR (NR concentration 270 nM, RXRa partner concentration 90 nM)
Outline: as §1

[9] = system: PPARg:RXRa 30nM:10nM, anti-RXR (NR concentration 30 nM, RXRa partner concentration 10 nM)
Outline: as §1

[10] = system: PPARg:RXRa 90nM:30nM, anti-RXR (NR concentration 90 nM, RXRa partner concentration 30 nM)
Outline: as §1

[11] = system: PPARg:RXRa DBDmut IVT, anti-RXR (DBD mutation: RXRa K156A/R161A, NR concentration 270 nM, RXRa partner concentration 90 nM)
Outline: as §1

[12] = system: PPARg:RXRa IVT, anti-PPARg (NR concentration 270 nM, RXRa partner concentration 90 nM)
Outline: as §1

[13] = system: PPARg DBDmut:RXRa IVT, anti-PPARg (DBD mutation: PPARg1 K132A/R137A, NR concentration 270 nM, RXRa partner concentration 90 nM)
Outline: as §1

[14] = system: PPARg DBDmut IVT, anti-PPARg (DBD mutation: PPARg1 K132A/R137A, NR concentration 270 nM)
Outline: as §1

[15] = system: PPARg homodimer (NR concentration 180 nM)
Outline: as §1

[16] = system: PXR:RXRa (NR concentration 270 nM, RXRa partner concentration 90 nM)
Outline: as §1

[17] = system: PXR homodimer (NR concentration 270 nM)
Outline: as §1

[18] = system: RARa:RXR (NR concentration 270 nM, RXRa partner concentration 90 nM)
Outline: as §1

[19] = system: RARa homodimer (NR concentration 270 nM)
Outline: as §1

[20] = system: RARb:RXRa (NR concentration 270 nM, RXRa partner concentration 90 nM)
Outline: as §1

| Sequence | PBM binding z-score [1] | PBM binding z-score [2] | PBM binding z-score [3] | PBM binding z-score [4] | PBM binding z-score [5] | PBM binding z-score [6] | PBM binding z-score [7] | PBM binding z-score [8] | PBM binding z-score [9] | PBM binding z-score [10] | PBM binding z-score [11] | PBM binding z-score [12] | PBM binding z-score [13] | PBM binding z-score [14] | PBM binding z-score [15] | PBM binding z-score [16] | PBM binding z-score [17] | PBM binding z-score [18] | PBM binding z-score [19] | PBM binding z-score [20] |
| --- | --- | --- | --- | --- | --- | --- | --- | --- | --- | --- | --- | --- | --- | --- | --- | --- | --- | --- | --- | --- |
| TGTCAAGGTTCAAAGGTAACGTAAGTATCCACAC | 6.06 | 5.12 | 1.39 | 3.74 | 0.581 | 5 | 6.29 | 6.26 | 3.14 | 5.92 | -0.0297 | 3.17 | 0.246 | 0.633 | 3.16 | 4.14 | 0.595 | 5.82 | 0.446 | 3.32 |
| CGTCAAAGTTCAACTACGGTAACGTAAAGCACGC | 6.73 | 6.61 | 4.35 | 4.24 | 2.11 | 5.17 | 4.85 | 5.54 | 2.32 | 4.26 | 0.132 | 1.78 | 0.517 | 0.931 | 3.69 | 5.14 | 3.79 | 4.38 | 2.22 | 5.2 |
| GCTGCTAGGTCAACTGATGGTAAGCTAAAGCTCG | 3.67 | 2.53 | -0.233 | 1.66 | -0.0534 | 3.56 | 2.6 | 2.85 | 0.773 | 2.04 | 5.03 | 3.79 | -0.843 | -0.572 | 1.33 | 1.29 | -0.824 | 2.02 | 0.282 | 4.06 |
| CAAGCTAGGTCAAGGTCAAAGTCGGTTTGTGCCA | 6.4 | 5.71 | 4.42 | 4.74 | 1.37 | 5.36 | 5.58 | 5.39 | 2.37 | 4.73 | 4.41 | 5.17 | -0.662 | 0.302 | 3.54 | 5.15 | 1.35 | 5.06 | 1.43 | 5.2 |
| ACTTACAGGTCAACGAGGTTATAGCACGCGTATA | 6.79 | 5.97 | 3.32 | 4.66 | 1.8 | 5.76 | 5.5 | 5.63 | 2.14 | 4.37 | 4.4 | 4.7 | 1.92 | 1.44 | 2.53 | 5.25 | 5.38 | 4.94 | 1.81 | 4.52 |
| GTAGACAGGTGAAACGCAGGTAACTCAGGGTGGC | 0.081 | 0.114 | -0.34 | -0.0403 | -0.733 | 0.941 | 0.744 | 0.425 | -0.305 | 0.121 | 1.08 | 0.827 | -0.547 | -0.798 | -0.292 | -0.0707 | -0.535 | 0.264 | -0.278 | 0.688 |
| AGAATGAGGTTACCAAAGATCAGGCAAACGCTTG | 1.67 | 5.94 | -0.392 | 3.24 | -0.531 | 3.41 | 2.77 | 2.57 | 0.868 | 1.84 | 3.6 | 3.49 | 0.423 | 0.272 | 0.661 | 1.24 | -0.362 | 2.11 | -0.358 | 2 |
| ATATGTGGGTTAGCTGGGGTCATTCAGACTAGGC | 4.69 | 5.5 | 2.93 | 4.93 | 2.51 | 5.09 | 5.17 | 4.9 | 2.27 | 4.19 | 6.16 | 5.6 | 3.15 | 2.88 | 3.21 | 6.47 | 6.39 | 5.9 | 1.64 | 2.96 |
| CCTAACGGGTCACTCCAGGTTATAGCATCGGAGT | 3.94 | 7.24 | 1.46 | 4.81 | 0.101 | 3.5 | 2.32 | 2.54 | 0.338 | 1.43 | 1.88 | 2.52 | -0.282 | -0.298 | 1.23 | 4.32 | 0.412 | 2.86 | 0.233 | 3.15 |
| GCTCGGAGAACAAGGTCAGAGCTTTGTCCGTAGA | 1.25 | 1.41 | -0.275 | 1.11 | -1.02 | 2.37 | 0.176 | 0.774 | -0.425 | 0.29 | 0.447 | 0.471 | -0.968 | -1.78 | 0.759 | 1.73 | -0.538 | 1.79 | -0.831 | 2.86 |
| ACTAGCAGGCCAACGGTCACTCAAGATTAGTCCG | -0.155 | -0.0207 | 0.0255 | -0.508 | -0.572 | 1.37 | 2.56 | 3.92 | 2.08 | 3.72 | 1.21 | 1.38 | -0.412 | -0.352 | 0.237 | -0.526 | -0.588 | 0.0763 | -0.817 | 1.64 |
| GCTAGCAGGCCATTTGGGTCACTTAATGACGGGC | 0.0717 | -0.185 | -0.464 | -0.142 | -0.905 | 1.16 | 0.67 | 0.681 | -0.515 | 0.00792 | 1.56 | 1.89 | -0.44 | -0.938 | -0.528 | 0.407 | -0.077 | 0.758 | -1.06 | 1.3 |
| CCTATTAGTTGACCATAAGAGCAACCGAAGCTCG | 0.554 | 0.617 | 1 | 0.594 | 1.16 | 0.283 | 0.521 | 0.101 | 0.292 | -0.0122 | 0.641 | 0.0362 | 0.382 | 0.759 | 2.08 | 0.627 | 0.992 | 0.532 | 2.97 | 0.667 |
| CCTAGTAGTTGACCATAAGGGCAACCGAAGCTCG | 0.577 | 0.379 | 0.118 | 0.228 | 0.0472 | 0.369 | 0.269 | 0.285 | -0.556 | 0.0396 | -0.333 | 0.506 | -0.485 | -0.576 | 1.26 | 0.431 | 0.221 | 0.651 | 0.534 | 1.49 |
